Laboratory results from PubChem BioAssay.
Active and inactive are the calls of the source. The rule behind the calls is not given here.

test: inhibition of Brca1/Bard1 split-luciferase complementation, confirmation, counter-screen for Mdm2/MdmX interaction inhibitor project, luminescence, single concentration (AID 504668); conditions: Brca1/Bard1 bimolecular luciferase complementation counterscreen, at 8 µM, active compounds read high

| SMILES | inhibition |
| --- | --- |
| Cc1ccc(NC(=O)Cn2nnc(C(=O)NCCc3ccccc3)c2N)cc1Cl | 29.3% (active) |
| Cc1cc(C(=O)NC2CCCc3c2cnn3-c2cccc(C)c2C)no1 (centres undefined) | 23.6% (active) |
| CC(C)CC(=O)NC(c1cccs1)c1ccc2cccnc2c1O (centres undefined) | 25.3% (active) |
| CC(C)[C@H](NC(=O)c1ccccc1Cl)C(=O)Nc1nc(-c2ccccn2)cs1 | 35.6% (active) |
| COc1cccc(Nc2nc(NCCO)c3ccccc3n2)c1 | 27.7% (active) |
| CCOC(=O)c1c(-c2ccccc2)oc2ccc(OCC(O)CN(C)C)cc12 (centres undefined) | 32.5% (active) |
| C=CC(=O)N1c2ccccc2Sc2ccc(NC(=O)OCC)cc21 | 35.2% (active) |
| Cc1ccc(-c2cnc(C3CC3)o2)cc1S(=O)(=O)Nc1ccccc1 | 33.6% (active) |
| CC#CC[N+](C)(C)CCCCCCCCCCCC | 29.6% (active) |
| O=C(N/N=C/c1c(O)ccc2ccccc12)c1cccnc1 | 29.9% (active) |
| Nc1cccc2nc3ccccc3cc12 | 32.2% (active) |
| Cc1cccc(/C=N/NC(=O)c2c(-c3ccccc3)noc2C)c1O | 35.6% (active) |
| Cc1ccc(CSC(Nc2ccc(F)cc2)=C(C#N)C#N)cc1 | 24.3% (active) |
| Cc1ccc(S(=O)(=O)c2c(C)nn(C(C)(C)C)c2OC(=O)c2ccc(Br)o2)cc1 | 29.3% (active) |
| COc1ccc(-c2csc(NC(=S)NC(=O)c3ccco3)n2)cc1Br | 23.1% (active) |
| Nc1nonc1-n1nnc(C(=O)N/N=C/c2cc(Cl)ccc2O)c1CN1CCCCCC1 | 32.2% (active) |
| COc1ccc(-c2oc3ncnc(NCCCN(C)C)c3c2-c2ccc(OC)cc2)cc1 | 28.6% (active) |
| O=C(NC(CSCc1ccccc1)C(=O)N/N=C/c1ccc(O)cc1O)c1ccc([N+](=O)[O-])cc1 (centres undefined) | 34.3% (active) |
| O=C(CCl)Nc1cn(-c2ccccc2)nc1-c1ccccc1 | 33.7% (active) |
| CCCCCCCCn1c2c(c(=N)c3ccccc31)CCC2 | 27.2% (active) |
| Cc1[nH]c(N=Nc2ccccc2)nc1N=Nc1ccccc1 | 24.1% (active) |
| COc1ccc([N+](=O)[O-])cc1NC(=S)NC(NC(=O)C(c1ccccc1)c1ccccc1)C(Cl)(Cl)Cl (centres undefined) | 29.2% (active) |
| C/C(=N\NC(=O)c1cc2ccccc2cc1O)c1ccccn1 | 24.3% (active) |
| C=C1C(O)[C@@H]2O[C@]3(CC[C@H](/C=C/C(C)[C@@H]4CC(C)=CC5(O[C@H](C[C@@](C)(O)CO)CCC5O)O4)O3)CC[C@H]2O[C@@H]1C(O)CC(C)[C@H]1OC2(CCCCO2)CCC1C (some centres undefined) | 33.4% (active) |
